Test systems include T-47D breast; BT-549 breast; MDA-MB-435 melanoma; SW-620 colon; MCF7 breast; HCT-116 colon; HCC-2998 colon; KM12 colon.
Holding throughout (test): NCI-60 one-dose screen, 48 h (100 = growth as untreated, 0 = no growth, -100 = all killed)
Conditions in all cases: 10 µM unless noted

The panel holds about 83,000 compounds, 20% with a hit somewhere; the sample as a whole holds those more often.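 Plates (96-well) were seeded with cells, treated with compound at one concentration, and incubated for 48 hours before percent growth was determined.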 Values without a mark were called inactive. The source made the active and inactive calls. How the source made its calls: active means growth percent below 10; inactive means the rest.

Take `COc1cc(-c2nc3sc4c(c3c(=O)[nH]2)CCCCCC4)cc(OC)c1OC`: the growth is 32.8% in the assay with T-47D breast; 53.1% with BT-549 breast; -18% (active) in the assay with MDA-MB-435 melanoma; 30.3% in the assay on SW-620 colon; 15% in the assay on MCF7 breast; 20.3% in the assay with HCT-116 colon. For the same compound, the growth is -1.77% (active) with HCC-2998 colon and 28.6% in the assay on KM12 colon.
As to `Cc1ccc(-c2csc(N)n2)cc1`, the growth in the assay with T-47D breast is 92.9%; in the assay on BT-549 breast it was 93%; in the assay on MDA-MB-435 melanoma, 106%; in the assay with SW-620 colon, 105%; in the assay with MCF7 breast, 106%; in the assay with HCT-116 colon it was 99.9%. Further, the growth in the assay on HCC-2998 colon is 98.7%; in the assay on KM12 colon, 106%.
For `Nc1ccc2c(c1)Cc1cc(Cl)c(Cl)cc1-2`, the growth in the assay with T-47D breast was 85.3%; with BT-549 breast, 60.4%; in the assay on MDA-MB-435 melanoma, 28.1%; with SW-620 colon, 38.1%; in the assay on MCF7 breast, 30%; in the assay with HCT-116 colon, 49.5%. For the same compound, the growth with HCC-2998 colon is 66.4%; in the assay on KM12 colon it was 52.2%.
On to `O=C1c2cccc(NCCN=Cc3ccccc3O)c2C(=O)c2c(NCCN=Cc3ccccc3O)cccc21`, for which the growth in the assay on T-47D breast is 18%; with BT-549 breast it was 49%; in the assay with MDA-MB-435 melanoma, 24.7%; in the assay on SW-620 colon, 0.678% (active); in the assay on MCF7 breast it was 3.69% (active); with HCT-116 colon, 7.91% (active). In addition, the growth in the assay on HCC-2998 colon was 2.57% (active); with KM12 colon, 6.07% (active).
`N#Cc1c(-c2ccccc2)cc(-c2ccccc2)n(CC(=O)O)c1=O`: the growth with T-47D breast was 45.3%; in the assay on BT-549 breast it was 25.8%; with MDA-MB-435 melanoma it was -10.6% (active); in the assay with SW-620 colon, 32.8%; with MCF7 breast it was 34.8%; with HCT-116 colon it was 39.2%. For the same compound, the growth with HCC-2998 colon was 82.4%; in the assay with KM12 colon, 41.3%.
For the compound `COc1cc(/C=C/C(=O)c2c(C)n([O-])c3ccc(Cl)cc3[n+]2=O)cc(OC)c1OC`, the growth is 58.6% with T-47D breast; 53.8% in the assay on BT-549 breast; 84.1% with MDA-MB-435 melanoma; 82.2% with SW-620 colon; 42.2% in the assay with MCF7 breast; 62.6% with HCT-116 colon. In addition, the growth with HCC-2998 colon is 106%; in the assay with KM12 colon it was 96.2%.
As to `C[C@H]1O[C@@H](O[C@H]2[C@@H](O)C[C@H](O[C@H]3[C@@H](O)C[C@H](O[C@H]4CC[C@]5(C)C6C[C@@H](O)[C@]7(C)[C@@H](C8=CC(=O)OC8)CC[C@]7(O)C6CC[C@@H]5C4)O[C@@H]3C)O[C@@H]2C)C[C@H](O)[C@@H]1O` (stereo not given in full), the growth is -49.1% (active) in the assay with T-47D breast; -89.6% (active) with BT-549 breast; -100% (active) in the assay with MDA-MB-435 melanoma; -97.9% (active) in the assay on SW-620 colon; -26.5% (active) in the assay on MCF7 breast; -88.7% (active) in the assay on HCT-116 colon. The growth in the assay on HCC-2998 colon is -79.1% (active); in the assay with KM12 colon, -100% (active).
`O=C(/C=C/c1cccc(Nc2ccnc3cc(Cl)ccc23)c1)c1ccc(Cl)cc1`: the growth in the assay with T-47D breast is 39.8%; in the assay with BT-549 breast it was 54.3%; with MDA-MB-435 melanoma, 56.9%; with SW-620 colon it was 24.7%; in the assay with MCF7 breast it was 27.6%; in the assay with HCT-116 colon it was 14.2%. Moreover, the results for the growth in the assay with HCC-2998 colon and in the assay with KM12 colon were 71.4% and 62.6%, respectively.
As for `CCNCCCn1c2c(c3ccc(F)cc3c1=O)C(=O)c1cc(OC)cnc1-2`, the growth with T-47D breast is -10.8% (active); with BT-549 breast it was -22.7% (active); in the assay with MDA-MB-435 melanoma it was 1.77% (active); in the assay with SW-620 colon it was -16.1% (active); in the assay with MCF7 breast it was -4.74% (active); in the assay on HCT-116 colon, -62.1% (active). The values for the growth in the assay on HCC-2998 colon and with KM12 colon were -56.1% (active) and 1.84% (active), respectively.
As for `COc1ccc2c(c1)sc1nc(-c3ccc(N(C)C)cc3)cn12`, the growth in the assay on T-47D breast is 68.7%; in the assay with BT-549 breast, 99%; with MDA-MB-435 melanoma, 104%; with SW-620 colon it was 104%; in the assay on MCF7 breast, 84%; with HCT-116 colon it was 91.7%. The results for the growth in the assay on HCC-2998 colon and in the assay with KM12 colon were 92% and 75.8%, respectively.
As for `c1ccc(-c2nc(Nc3nccnn3)c3ccccc3n2)cc1`, the growth in the assay with T-47D breast was 83.4%; in the assay on BT-549 breast it was 99.1%; in the assay on MDA-MB-435 melanoma, 101%; in the assay on SW-620 colon it was 97.9%; with MCF7 breast, 75%; in the assay with HCT-116 colon, 100%. The growth in the assay with HCC-2998 colon is 106%; in the assay with KM12 colon it was 97.8%.
Regarding `N/C(=N\c1nc2ccccc2s1)NC(=O)Nc1ccccc1Cl`, the growth with T-47D breast is 37%; in the assay on BT-549 breast, 18.6%; in the assay on MDA-MB-435 melanoma, -31.8% (active); in the assay on SW-620 colon, 27.7%; in the assay on MCF7 breast, 21.1%; in the assay with HCT-116 colon, 13%. Also, the figures for the growth with HCC-2998 colon and with KM12 colon were 14.2% and 12.7%, respectively.
Turning to `O=C(CN1CCN(c2ccc(Cl)cc2)CC1)N1CCN(c2nnc(-c3ccc(Cl)cc3)c(-c3ccc(Cl)cc3)n2)CC1`, the growth in the assay with T-47D breast was 52.4%; in the assay on BT-549 breast it was 89.3%; with MDA-MB-435 melanoma, 73.4%; in the assay with SW-620 colon it was 80.6%; in the assay with MCF7 breast it was 56.7%; with HCT-116 colon, 47.2%. The growth in the assay with HCC-2998 colon was 84.9%; in the assay with KM12 colon it was 63%.
For the compound `O=c1oc2c(cc1-c1ccc([N+](=O)[O-])cc1)C(O)Oc1ccccc1-2` (stereo not given), the growth in the assay with T-47D breast was 75.3%; in the assay on BT-549 breast, 97.1%; in the assay with MDA-MB-435 melanoma, 89.3%; in the assay with SW-620 colon, 91.9%; with MCF7 breast, 90.8%; in the assay with HCT-116 colon it was 94.8%. Moreover, the growth in the assay with HCC-2998 colon is 94.3%; in the assay with KM12 colon it was 95.4%.
Regarding `Cc1cc(Cl)ccc1Nc1nc(C(F)(F)F)ccc1C(=O)N/N=C/c1ccc(Cl)cc1`, the growth was -0.161% (active) in the assay on T-47D breast; -7.4% (active) in the assay on BT-549 breast; 37.1% in the assay with MDA-MB-435 melanoma; 9.53% (active) in the assay on SW-620 colon; 2.27% (active) in the assay on MCF7 breast; -38.8% (active) in the assay with HCT-116 colon. The growth with HCC-2998 colon is -13.3% (active); in the assay on KM12 colon, 6.03% (active).

Source of the values: PubChem BioAssay (NCI).
